Source: PubChem (National Center for Advancing Translational Sciences (NCATS))
RE007 growth inh – less growth of the S. pombe RE007 Vpr strain. 0.21% of 360,000 active. AID 651644. Potency, µM (highest dose often 92.2 µM), most hits filed as inhibitors. S. pombe RE007 Vpr strain, BacTiter-Glo ATP luminescence, 24 h; active means well fitted falling curve with a large enough effect; inconclusive means small, poorly fitted or top-dose-only effect; inactive means no such curve, though single readings can be large or run the other way; further: nearly all actives have a fitted effect of over 50% in size
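Fission yeast strain RE007, carrying one chromosomally integrated HIV-1 vpr copy, was seeded at OD 0.01 in PMG+AL medium with 23 nL pinned compound. After 24 h at 30 °C and 99% humidity, viability was read by BacTiter-Glo luminescence.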
NS1 function inh – inhibitors of influenza NS1 protein function. Potency, µM (doses to about 46.1 µM). 0.4% of 270,000 active. AID 2326; calls by dose curve; further: actives are rising curves; nearly all actives have a fitted effect of over 50% in size
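Read-out: OD600 growth recovery of NS1-expressing budding yeast. Cells grown overnight at 30C in -URA glucose medium, washed, resuspended and diluted 1:100 in 2% galactose assay medium, pH 6.0. Same strain lacking NS1 served as positive control.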
Sm TGR block – S. mansoni TGR enzyme inhibition; Potency, µM (doses to about 114 µM), most hits filed as inhibitors; purified TGR, DTNB reduction, TNB absorbance 405 nm; 3% of 360,000 active; Q962Y6; further: nearly all actives have a fitted effect of over 60% in size
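TGR 20 nM + NADPH 100 uM (dispensed conc.), cpd preinc 15 min RT; start with NADPH (500 uM addition) then DTNB (15 mM addition). Kinetic TNB absorbance, 405 nm filter. Four-parameter Hill fit across titration.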
TbPYK inhibitor – inhibitors of Trypanosoma brucei pyruvate kinase; Q57TT1; TbPYK enzyme, Kinase-Glo Plus ATP luminescence, 45 min; Potency, µM (top dose mostly 76.8 µM), hits mostly inhibitors; 0.12% of 410,000 active; further: nearly all actives have a fitted effect of over 50% in size
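Enzyme and substrate buffer are dispensed first and compound is pin-transferred. ADP at 130 uM final then starts the reaction, which runs 45 min at room temperature. Detection reagent is added for 10 min before luminescence is imaged.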
LmPK inhibitor – inhibitors of Leishmania mexicana pyruvate kinase | Q27686 | Potency, µM (titrated, usually from 57.5 µM), hits mostly inhibitors | purified LmPK, Kinase-Glo ATP luminescence, 1 h | 0.37% of 290,000 active
Target sequence (Q27686 whole entry, looked up): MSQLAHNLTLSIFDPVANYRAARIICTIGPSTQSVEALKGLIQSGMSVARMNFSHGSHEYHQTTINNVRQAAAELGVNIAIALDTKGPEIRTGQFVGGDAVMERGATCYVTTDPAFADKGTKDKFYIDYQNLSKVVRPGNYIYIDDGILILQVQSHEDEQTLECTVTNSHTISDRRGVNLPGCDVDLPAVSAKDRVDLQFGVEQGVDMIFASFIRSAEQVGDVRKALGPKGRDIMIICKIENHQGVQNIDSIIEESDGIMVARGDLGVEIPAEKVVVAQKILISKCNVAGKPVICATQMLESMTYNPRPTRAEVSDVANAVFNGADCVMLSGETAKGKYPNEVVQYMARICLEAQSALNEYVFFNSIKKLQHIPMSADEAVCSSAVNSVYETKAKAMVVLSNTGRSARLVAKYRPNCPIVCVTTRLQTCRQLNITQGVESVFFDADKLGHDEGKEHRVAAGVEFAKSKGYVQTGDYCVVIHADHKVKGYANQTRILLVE
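0.1 nM LmPK, 0.5 mM PEP, 0.1 mM ADP; 50 mM imidazole pH 7.2, 7 mM MgCl2, 50 mM KCl; 1 h RT. Kinase-Glo luminescence readout, normalized to no-enzyme (full inhibition) and uninhibited wells.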
Giardia FBPA inh-1 – Giardia lamblia aldolase inhibition; A8B2U2; purified Giardia FBPA; Potency, µM (series often up to 59.6 µM), usual class: inhibitors; 0.71% of 290,000 active; further: nearly all actives have a fitted effect of over 55% in size
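Giardia FBPA (40 nM reagent) was preincubated 10 min at RT with compound (up to 57.5 uM final), then substrate plus GAPDH/TPI/NAD/arsenate coupling system with diaphorase/resazurin was added; resorufin fluorescence (525/598 nm) was read after 20 min.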
Giardia growth – inhibitors of Giardia lamblia growth; shares compounds with Giardia FBPA inh-1; 5% of 1,500 active; Giardia lamblia trophozoite growth inhibition; Potency, µM (top dose mostly 57.5 µM), actives largely listed as inhibitors; AID 2785;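 further: trophozoites exposed to compound for 48 h at 37 °C; nearly all actives have a fitted effect of over 70% in size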
Mammal cell tox – mammalian cytotoxicity of Giardia aldolase inhibitor hits | shares compounds with Giardia FBPA inh-1 | mammalian cell viability counter-screen, qHTS | 4% of 1,500 active | Potency, µM (titrated, usually from 57.5 µM), actives largely listed as inhibitors;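 further: Chinese hamster ovary cells used as mammalian cytotoxicity surrogate; viability measured as cellular ATP by luminescence; compound exposure lasted 48 h before reading; nearly all actives have a fitted effect of over 60% in size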
Giardia FBPA inh-2 – confirmation of Giardia fructose-bisphosphate aldolase inhibitors. shares compounds with Giardia FBPA inh-1. purified Giardia aldolase enzyme activity, qHTS. Potency, µM (titrated, usually from 57.5 µM), hits mostly inhibitors. 5% of 1,500 active; further: nearly all actives have a fitted effect of over 45% in size
Rabbit aldolase – rabbit FBP aldolase inhibition by Giardia aldolase hits; shares compounds with Giardia FBPA inh-1; 4% of 1,500 active; Rabbit muscle FBPA enzyme inhibition, selectivity counter-screen; Potency, µM (top dose mostly 57.5 µM), hits mostly inhibitors; AID 2794; further: nearly all actives have a fitted effect of over 60% in size
GAPDH counter – counter-screen for Giardia aldolase inhibitors: GAPDH coupling enzyme. shares compounds with Giardia FBPA inh-1. GAPDH coupling enzyme counterscreen, biochemical, qHTS. Potency, µM (titrated, usually from 57.5 µM), hits mostly inhibitors. 6% of 1,500 active; further: nearly all actives have a fitted effect of over 55% in size
Each line names hits and unclear results; the compound was inactive in the other large screens (follow-up assays come after a bar, where shown); [ ] = dose if it differs, or a comment. Rows were chosen to be rich in hits. Some 3.5% of all compounds tested hit in one or more screens of this group. Unless noted, the call rests on the fitted dose curve; in most records, active means well fitted curve in the direction sought with a large enough effect; inconclusive means small, poorly fitted or top-dose-only effect, or another doubt; inactive means no such curve, though single readings can be large; an effect the other way counts as inactive or inconclusive.

O=C(N/N=C/c1ccccn1)C(=O)N1CCCCCC1	Giardia FBPA inh-1 17.7µM | Giardia growth inactive | Mammal cell tox inactive | Giardia FBPA inh-2 inactive | Rabbit aldolase inactive | GAPDH counter inactive
Cc1cnc(C(=O)Nc2cccc3ncccc23)cn1	none
Oc1c(C(Nc2nc3ccccc3s2)c2ccco2)ccc2cccnc12 (stereo not drawn)	RE007 growth inh inconclusive, Sm TGR block inconclusive, Giardia FBPA inh-1 16µM | Giardia growth inactive | Mammal cell tox inconclusive | Giardia FBPA inh-2 inactive | Rabbit aldolase inactive | GAPDH counter inactive
NC(=O)c1nc(Nc2ccccc2)sc1NC(=O)c1ccccc1Br	none (no result: RE007 growth inh, NS1 function inh, LmPK inhibitor, Giardia FBPA inh-1)
Cc1nc2ccc([N+](=O)[O-])cc2nc1C	none (no result: NS1 function inh)
CCCn1c(SCc2nc(-c3ccccc3C)no2)nnc1-c1ccc(Cl)cc1	none (no result: RE007 growth inh, NS1 function inh, LmPK inhibitor, Giardia FBPA inh-1)
Cc1ccc(-c2nc3ncccn3c2NC2CCCC2)o1	none
CC(=O)c1cccc(NC(=O)Cn2nc(C)n3cccc3c2=O)c1	none (no result: RE007 growth inh, NS1 function inh, LmPK inhibitor, Giardia FBPA inh-1)
CCCCN(CC)Cc1ccc(CNC(=S)Nc2c(C)cc(C)cc2C)o1	Sm TGR block inconclusive, Giardia FBPA inh-1 12.6µM (no result: NS1 function inh) | Giardia growth inactive | Mammal cell tox inactive | Giardia FBPA inh-2 inactive | Rabbit aldolase inactive | GAPDH counter inactive
O=C1N=C(N2CCN(c3ccccc3)CC2)S/C1=C/c1cccs1	none
CCOC(=O)c1cnc(-c2ccccc2O)nc1Cl	Giardia FBPA inh-1 19.9µM (no result: NS1 function inh) | Giardia growth inconclusive | Mammal cell tox inactive | Giardia FBPA inh-2 inconclusive | Rabbit aldolase inconclusive | GAPDH counter inconclusive
CC(C)(C)c1ccc(-c2nc(S(=O)(=O)c3ccccc3)c(N3CCOCC3)o2)cc1	none (no result: RE007 growth inh, NS1 function inh, LmPK inhibitor, Giardia FBPA inh-1)
CCN(CCCNC(=O)CN1N=C(c2ccc(OC)cc2)CCC1=O)c1cccc(C)c1	none (no result: RE007 growth inh, NS1 function inh, LmPK inhibitor, Giardia FBPA inh-1)
COc1ccc(OC)c(-c2cc(C(=O)Nc3ccc(C)c(C)c3)no2)c1	none (no result: RE007 growth inh, NS1 function inh, LmPK inhibitor, Giardia FBPA inh-1)
Cc1ccccc1C(=O)Nc1ccc(NC(=O)c2cccs2)cc1	none (no result: RE007 growth inh, NS1 function inh, LmPK inhibitor, Giardia FBPA inh-1)
CCN(CC)c1ccc(N=Nc2ncn[nH]2)cc1	Giardia FBPA inh-1 3.54µM (no result: NS1 function inh) | Giardia growth inconclusive | Mammal cell tox 31.6µM | Giardia FBPA inh-2 inactive | Rabbit aldolase inactive | GAPDH counter inactive
COc1ccc(-c2cc(=O)[nH]c(=S)[nH]2)cc1	Giardia FBPA inh-1 16µM (no result: Sm TGR block) | Giardia growth inconclusive | Mammal cell tox inactive | Giardia FBPA inh-2 inactive | Rabbit aldolase inactive | GAPDH counter inactive
CCC(=O)N1N=C(c2c(O)n(C)c(=O)n(C)c2=O)CC1c1ccccc1 (stereo not drawn)	Giardia FBPA inh-1 inconclusive
Cc1cccc(-n2cnc(C(=O)O)c2)n1	Giardia FBPA inh-1 19.9µM | Giardia growth inactive[10.4 µM] | Mammal cell tox inactive | Giardia FBPA inh-2 inactive | Rabbit aldolase inactive | GAPDH counter inactive
CNC(=S)N/N=C/c1ccccc1OCC(=O)O	Giardia FBPA inh-1 19.9µM | Giardia growth inconclusive | Mammal cell tox inactive | Giardia FBPA inh-2 inactive | Rabbit aldolase inactive | GAPDH counter inactive
O=C(NC(=S)Nc1ccc(Cl)cn1)c1cc([N+](=O)[O-])ccc1N1CCOCC1	Giardia FBPA inh-1 14.1µM | Giardia growth inactive | Mammal cell tox inactive | Giardia FBPA inh-2 inactive | Rabbit aldolase inactive | GAPDH counter inactive
